# Compound activity (PubChem BioAssay)
# In the library only some 17% were active in any assay of this set; here they are far more common.
# TDP1 inh: qHTS Assay for Inhibitors of Tyrosyl-DNA Phosphodiesterase (TDP1); Tyrosyl-DNA phosphodiesterase 1 (Homo sapiens), Q9NUW8; Potency, µM (highest dose often 130 µM), usual class: inhibitors; AID 485290, 2010; 350,000 compounds, 0.28% hits; recombinant TDP1, AlphaScreen DNA substrate cleavage; note: nearly all actives have a fitted effect of over 40% in size
# Target sequence (Q9NUW8 whole entry, looked up): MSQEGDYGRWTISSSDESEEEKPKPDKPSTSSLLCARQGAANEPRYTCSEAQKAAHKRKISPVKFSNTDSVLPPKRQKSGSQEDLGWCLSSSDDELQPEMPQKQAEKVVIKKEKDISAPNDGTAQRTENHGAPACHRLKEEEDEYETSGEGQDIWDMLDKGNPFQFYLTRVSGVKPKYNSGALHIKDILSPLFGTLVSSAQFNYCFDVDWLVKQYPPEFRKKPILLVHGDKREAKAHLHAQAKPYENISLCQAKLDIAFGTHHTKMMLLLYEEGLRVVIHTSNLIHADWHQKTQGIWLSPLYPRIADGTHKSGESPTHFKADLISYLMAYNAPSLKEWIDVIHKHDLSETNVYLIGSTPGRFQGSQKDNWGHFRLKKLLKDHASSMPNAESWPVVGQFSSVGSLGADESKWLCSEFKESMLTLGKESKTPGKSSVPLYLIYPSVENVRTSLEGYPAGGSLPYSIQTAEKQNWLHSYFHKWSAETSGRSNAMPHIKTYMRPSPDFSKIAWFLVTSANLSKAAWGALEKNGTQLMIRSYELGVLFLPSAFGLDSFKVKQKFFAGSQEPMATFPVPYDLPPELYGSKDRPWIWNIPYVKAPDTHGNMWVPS
#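 Signal: AlphaScreen proximity between streptavidin donor and anti-FITC acceptor beads on intact substrate. Reaction: Tdp1 1 nM, substrate 15 nM final, 5 min RT after 15 min compound preincubation.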
# ClpP mod: qHTS Assay for Activators of ClpP; ATP-dependent Clp protease proteolytic subunit (Bacillus subtilis (strain 168)), P80244; purified B. subtilis ClpP, FRET peptide cleavage, 20 min; Potency, µM (top dose mostly 57.5 µM); 340,000 compounds, 1.9% hits; AID 651965, 2013; active = well fitted falling curve with a large enough effect; inconclusive = small, poorly fitted or top-dose-only effect; inactive = no such curve, though single readings can be large or run the other way; note: the source files actives as falling curves though it sought activators and does not explain the sign; nearly all actives have a fitted effect of over 65% in size
#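 Purified B. subtilis ClpP, 10 microg/mL final in Tris/HCl pH8 with KCl, BSA, glycerol and Tween-20, cleaved an Abz/nitrotyrosine-quenched decapeptide. Fluorescence (ex 320, em 430) was read at 0 and 20 min at room temperature. Delta was normalized to 5.8 microM ADEP and DMSO/no-enzyme controls.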
# TDP1 cell noCPT: qHTS for Inhibitors of human tyrosyl-DNA phosphodiesterase 1 (TDP1): qHTS in cells in absence of CPT | DT40 Tdp1-/- hTDP1 cells, no CPT, ATP luminescence, 48 h | Potency, µM (series often up to 46.2 µM), usual class: inhibitors | 420,000 compounds, 15% hits | AID 686978, 2013; note: nearly all actives have a fitted effect of over 55% in size
#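 Stably hTDP1-transfected Tdp1-null chicken DT40 cells were treated with library compounds minus camptothecin and grown for at least 48 hr at 37 °C, after which cellular ATP was quantified by luminescence.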
# TDP1 cell CPT: qHTS for Inhibitors of human tyrosyl-DNA phosphodiesterase 1 (TDP1): qHTS in cells in presence of CPT; chicken DT40 Tdp1-/-;hTDP1 cells + 20 nM CPT, ATP luminescence, 48 h; Potency, µM (doses to about 46.2 µM), usual class: inhibitors; 420,000 compounds, 12% hits; note: nearly all actives have a fitted effect of over 55% in size
#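 Cell growth measured by CellTiter-Glo luminescence after a minimum 48 h, 37 C compound exposure with 20 nM CPT in Tdp1-knockout DT40 cells stably expressing hTDP1, seeded 400/well; qHTS titration format.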
# A number is an active result; . = inactive; ? = inconclusive; / = no result given; [ ] = dose if it differs, or a comment. Unless noted, calls come from the whole dose curve; as a rule, active = well fitted curve in the direction sought with a large enough effect; inconclusive = small, poorly fitted or top-dose-only effect, or another doubt; inactive = no such curve, though single readings can be large; an effect the other way counts as inactive or inconclusive.
SMILES,TDP1 inh,ClpP mod,TDP1 cell noCPT,TDP1 cell CPT
CCC(CC)C(=O)N(C)c1c(C)nc2c(OCC(=O)C(C)(C)C)cccn12,/,.,?,.
Cc1cccc(C)c1NC(=O)CSc1nc(-c2cccs2)cc(C(F)(F)F)n1,.,.,18µM,15µM
Cc1ccccc1Nc1c(-c2ccc(Cl)s2)nc2c(C)cccn12,.,.,?,?
COc1cc(NC(=O)COc2cc3oc(=O)cc(C)c3cc2Cl)cc(OC)c1OC,.,.,5.8µM,8.2µM
COc1ccc(Cl)cc1-n1c(=S)sc2c(=O)[nH]c(SCC(=O)C(C)(C)C)nc21,/,.,?,?
CCN(c1ccccc1)c1ncnc2c1cnn2-c1ccccc1,.,?,?,?
Clc1ccccc1N1CCN(Cc2c[nH]c3ccccc23)CC1,/,.,5.17µM,2.59µM
Cc1noc(-c2ccc(N(C)Cc3ccccc3)c([N+](=O)[O-])c2)n1,.,.,16.4µM,20.6µM
C/C(N[C@@H]1CSCC1O)=C1/C(=O)CC2[C@@H]1C2(C)C (some centres undefined),.,/,.[9.04 µM],.[9.04 µM]
Cc1cccc(/C=N/NC(=O)c2ccc(Br)cc2)c1,.,?,.,.
CC1CCN(c2c(NCC3CCC(C(=O)NCCC4=CCCCC4)CC3)c(=O)c2=O)CC1 (centres undefined),.,/,?,18µM
OC(c1ccc(F)cc1)c1ncc(-c2ccc(Oc3ccccc3)cc2)[nH]1 (centres undefined),/,.,16µM,?
COc1ccc(-c2cc(C(F)F)n3ncc(C(=O)Nc4ccc(C(=O)N5CCOCC5)cc4)c3n2)cc1,.,.,3.3µM,10µM
COc1ccc(-n2cnc3ccccc32)cc1,.,.,.,?
O=C(Nc1ccc(-n2cccn2)cc1)C1CCCCN1Cc1cccc2c1OCO2 (centres undefined),.,.,4.61µM,6.51µM
CCN1CCN(C(c2ccccc2)c2nnnn2Cc2ccc(OC)cc2)CC1 (centres undefined),.,.,.,.
COc1ccc(-n2cc(C(=O)N(CCN(C)C)Cc3ccccc3)c3ccccc3c2=O)cc1,.,.,?,.
CCOc1ccc(C(c2c(C)n(C)n(-c3ccccc3)c2=O)c2c(C)n(C)n(-c3ccccc3)c2=O)c(O)c1,/,.,.,.
C[C@H]1CN=C(N(C)C)N1CC1CCC(C(C)(C)C)CC1 (some centres undefined),/,.,11.6µM,13µM
N#Cc1c(NC(=O)C2CC(c3c(F)cccc3Cl)=NO2)sc2c1CCC2 (centres undefined),.,.,0.206µM,?
O=C1C=CCC(/C=C/c2ccccc2)O1 (centres undefined),.,.,3.7µM,2.3µM
O=C(CC1CCCC1)N1CCN(S(=O)(=O)c2c(F)cccc2F)CC1,/,.,.,.
CC1=C[C@@H](C)[C@@H](c2ccccc2)OC1=O,.,.,.,.
COC(=O)[C@@]12C[C@@H](CC(=O)N3CCCCC3)C(=O)N(Cc3cccc4ccccc34)C1=CCC(C)(C)C2,/,.,?,?
Cc1ccccc1Nc1c(-c2ccccc2)nc2cccc(C)n12,.,.,3.2µM,?
SMILES,TDP1 inh,ClpP mod,TDP1 cell noCPT,TDP1 cell CPT
CCC(C)NC(=O)c1c(N)n(/N=C/c2ccccn2)c2nc3ccccc3nc12 (centres undefined),.,.,21µM,21µM
Cc1ccc(-c2cc(C(=O)NCCCN3CCCC3)c3ccccc3n2)cc1C,.,/,29µM,?
COC(=O)c1c(NC(=O)c2ccco2)sc(C(=O)Nc2ccc(F)cc2)c1C,.,.,23.1µM,?
COc1ccc(OC)c(S(=O)(=O)Nc2cc3c(cc2N2CCCC2)n(C)c(=O)c(=O)n3C)c1,.,.,23µM,21µM
CC(=O)c1cccc(OCC(=O)Nc2cccc(C(=O)Nc3c(C)n(C)n(-c4ccccc4)c3=O)c2)c1,.,.,?,13µM
COc1cc(-c2cc(C(=O)N(C)Cc3ccccc3)c3ccccc3n2)cc(OC)c1OC,/,.,14.6µM,14.6µM
